Screens as filed in PubChem.
Sampled rows, rich in hits. Any-hit rate of the full collection: about 6.3%.
ATXN2 expr inh: ATXN2 expression inhibition. HEK-293 ATXN2-luciferase reporter, luminescence, 24 h. Potency, µM (series often up to 57 µM), inactives show at the top dose activity change, negative = inhibition, usual class: inhibitors. 360,000 tested, 0.72% active. AID 1745845; note: % is set by controls: 0 for no effect and ±100 for the full control effect; nearly all actives have a fitted effect of over 55% in size
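ATXN2-luciferase reporter cells (luciferase flanked by upstream and downstream ATXN2 gene portions) were treated 24 h at 37 °C with compounds at up to 57 uM. SteadyGlo luminescence gave expression; GF-AFC fluorescence gave viability.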
RORg inh: ROR gamma (mouse) transcription inhibition | 310,000 tested, 5.4% active | Drosophila S2 Gal4-RORgamma UAS-luciferase reporter, 20 h | Potency, µM (doses to about 53.6 µM), without a hit: top-dose activity change, negative = inhibition, hits mostly inhibitors | P51450; note: % is set by controls: 0 for no effect and ±100 for the full control effect; nearly all actives have a fitted effect of over 60% in size
Target sequence (P51450 whole entry, looked up, the tested form may be a part): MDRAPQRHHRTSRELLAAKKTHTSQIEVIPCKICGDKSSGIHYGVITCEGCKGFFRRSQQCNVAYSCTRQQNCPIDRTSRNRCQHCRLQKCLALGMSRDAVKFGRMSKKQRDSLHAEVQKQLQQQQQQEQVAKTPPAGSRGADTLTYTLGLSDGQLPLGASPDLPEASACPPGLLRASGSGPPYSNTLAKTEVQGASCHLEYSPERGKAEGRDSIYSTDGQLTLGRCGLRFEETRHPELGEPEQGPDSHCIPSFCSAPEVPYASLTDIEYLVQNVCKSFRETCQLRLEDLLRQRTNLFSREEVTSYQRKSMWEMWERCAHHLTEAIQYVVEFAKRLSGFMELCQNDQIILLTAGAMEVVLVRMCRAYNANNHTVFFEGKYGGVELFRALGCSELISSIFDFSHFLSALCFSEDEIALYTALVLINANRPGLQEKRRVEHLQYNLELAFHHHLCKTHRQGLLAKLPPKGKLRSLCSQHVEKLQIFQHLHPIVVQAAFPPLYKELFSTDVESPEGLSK
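A Gal4/UAS one-hybrid system in insect cells: metallothionein-promoter Gal4–ROR gamma fusion plus Photinus luciferase reporter. Copper sulfate 700 uM final, 20 hr ambient incubation, luminescent detection after 10 min with reagent.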
S2 tox: reduces viability in counter-screen for ATXN expression inhibitors. S2 cells (HEK-293 line with an ATXN2-luciferase reporter) viability, CellTiter-Fluor protease fluorescence, 24 h. Potency, µM (highest dose often 56.7 µM), hits mostly cytotoxic. 400,000 tested, 0.49% active; note: nearly all actives have a fitted effect of over 40% in size
HepG2 viability: counter-screen for TGF-b inhibitors: cytotoxicity in HepG2 cells; HepG2 CAGA-GFP viability, ATP luminescence, 18 h; Potency, µM (doses to about 46.1 µM), without a hit: at the highest dose activity change, negative = cytotoxicity, hits mostly cytotoxic; 410,000 tested, 0.76% active; AID 588856
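HepG2 CAGA-GFP cells (1000/well, DMEM with 1% FBS) received compound, then TGF-beta at 500 pg/mL final, and were incubated 18 hours at 37 degrees C. Viability was read by CellTiter-Glo luminescence. Media-only wells were set as complete cell-killing and DMSO as no toxicity.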
TGFb inhibitor: inhibitors of TGF-b signaling; HepG2 CAGA-GFP TGF-b/SMAD3 reporter, GFP fluorescence, 18 h; TGF-beta stimulated, 500 pg/mL final; Potency, µM (series often up to 46.1 µM), for inactives: at the top dose activity, negative = inhibition, hits mostly inhibitors; 410,000 tested, 1.2% active; AID 588855; note: % is set by controls: 0 for no effect and ±100 for the full control effect; nearly all actives have a fitted effect of over 65% in size
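Using HEPG2 CAGA-GFP reporter cells at 1000 cells/well, we pinned test compounds, stimulated with recombinant TGF-beta (500 pg/mL final) and measured total well GFP after 18 h.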
Gal4-VP16 FLuc: inhibits Gal4-VP16 luciferase reporter, ROR gamma counter-screen; Drosophila S2 Gal4-VP16 UAS-luciferase, luminescence, 20 h; Potency, µM (series often up to 53.6 µM), without a hit: at the top dose activity, negative = inhibition, most hits filed as inhibitors; 310,000 tested, 3.5% active; AID 2546;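 note: Gal4-VP16 expression switched on by copper sulfate through the metallothionein promoter; % is set by controls: 0 for no effect and ±100 for the full control effect; nearly all actives have a fitted effect of over 50% in size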
Numbers without * were called inactive; i = inactive; ? = inconclusive; . = not tested or not shown; ! = a repeat was not active; [ ] = another dose, or the depositor's remark. Calls come from the whole dose curve; as a rule, active = well fitted curve in the direction sought with a large enough effect; inconclusive = small, poorly fitted or top-dose-only effect, or another doubt; inactive = no such curve, though single readings can be large; an effect the other way counts as inactive or inconclusive. Potency is the fitted concentration of half-maximal effect.

SMILES	ATXN2 expr inh	RORg inh	S2 tox	HepG2 viability	TGFb inhibitor	Gal4-VP16 FLuc
FC(F)(F)Sc1ccc(NC(=S)NCc2ccccc2)cc1	.	13µM*	?	-125%	?	?
COC(=O)CNC(c1ccccc1)c1cc(Br)ccc1NC(=O)CNC(=O)OCc1ccccc1 (centres undefined)	-16%	36%	?	-35%	?	-16%
CCCCC(=O)Nc1cc(C)c(O)c(-c2nc3ncccc3o2)c1	.	.	.	7%	-5%	.
Cc1ncc2c(c1CNC(=O)/C=C/c1cccs1)CCN(C(=O)c1cc(C(C)C)on1)C2	.	.	i	.	.	.
Cc1ccc(/C=N/NC(=O)Cc2c[nH]c3ccccc23)c(C)c1	-30%	37%	?	-26%	-2%	-4%
Cc1ccccc1C(=O)NNC(=S)Nc1cccc(C(F)(F)F)c1	?	?	i	10µM*	?	?
CCCCc1ccc(-n2c(Cc3cccs3)n[nH]c2=S)cc1	-23%	1.4µM*	i	-12%	-17%	?
O=C(NC(=S)Nc1ccccn1)c1cc(-c2ccccc2)nc2ccccc12	-6%	0.4µM*	i	-3%	-2%	0.71µM*
Cn1nnnc1Sc1ncnc2scc(-c3ccc(C(F)(F)F)cc3)c12	4µM*	.	11µM*	-112%	?	.
Cc1ccc(S(=O)(=O)c2cc3c(=O)n4ccccc4nc3n(Cc3ccco3)c2=N)cc1C	-28%	?	i	-10%	-10%	18µM*
C#CC(C)(C)NS(=O)(=O)c1cc(-c2nnc(Nc3ccc(C)cc3)c3ccccc23)ccc1C	-8%	.	i	8%	13µM*	.
CN(C)c1cc(Nc2ccc(O)cc2)c([N+](=O)[O-])c2nonc12	5%	2%	?	-1%	6%	-2%
Cc1ccc2nc(/C(C#N)=C\c3ccc(N4CCOCC4)o3)[nH]c2c1	60%	?	i	-19%	108%	-1%
CCN(c1ccccc1)S(=O)(=O)c1ccc(NC(=O)c2cc(=O)c3cc(C)c(C)cc3o2)cc1	12%	.	i	15%	-1%	.
Cc1cc(N=Nc2ccccc2C(=O)O)c(C)c(C)c1O	-4%	0%	13µM*	-5%	0%	-4%
CC(C)c1ccc(/C=N/NC(=O)c2ccccn2)cc1	13µM*	11µM*	i	-22%	3%	?
CCn1c(-c2ccccc2)c[nH]c1=S	5%	1.1µM*	i	23%	-1%	8.9µM*
O=C(c1cnsn1)N1CCOc2ccc(CN3CCOCC3)cc2C1	.	.	i	.	.	.
Cc1nc2cnc(N(C)C)nc2n(C[C@H]2CCCO2)c1=O	.	29%	.	.	.	-5%
Cc1ccccc1C1C(C#N)=C2N=C(N)c3c(sc4c3CCCCC4)N2C2=C1C(=O)CCC2 (centres undefined)	-24%	14µM*	i	-21%	-1%	?
Cc1[nH]n2c(=O)cc(C(C)(C)C)nc2c1-c1ccccc1	18µM*	1.4µM*	i	-36%	-2%	3.2µM*
Cc1cc(-n2ccnc(NCCc3ccc(S(N)(=O)=O)cc3)c2=O)ccc1Br	-29%	.	?	-19%	?	.
S=C1NC2(CCCCC2)N=C1c1ccccc1	5%	3.2µM*	i	0%	3%	3.5µM*
O=C(CSc1ccccn1)N/N=C/c1cc([N+](=O)[O-])ccc1O	.	2µM*	?	-4%	0%	7.1µM*
CCC(NC(=O)Nc1ncccc1C)(C(F)(F)F)C(F)(F)F	6%	7%[10 µM]	?	2%	12%	-3%
Cc1ccc2cccc(O)c2n1	.	.	.	-118%	?	.
